Test results reported in the supplement of paper PMC10646978.
± gives the standard deviation.

What was measured:
Details in all cases: modulator concentration 10 µM
[1] = test system: RAW-Dual (murine macrophage reporter line); assay: NF-kB reporter (SEAP) activity fold change vs agonist alone; higher = enhanced NF-kB activity
Outline: (§1)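 Overnight stimulation with a PRR agonist followed pre-incubation for 1 hour at 37 °C with compound at 10 μM final. This was done in RAW-Dual murine macrophage reporter cells seeded at 50 000 per well in 384-well plates. NF-κB (SEAP, QUANTI-Blue absorbance at 620 nm) and IRF (Lucia luciferase, QUANTI-Luc luminescence) were read from the supernatant. Each reporter's fold change relative to the mean agonist-only control on the same plate was averaged over replicate plates.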

[2] = test system: RAW-Dual (murine macrophage reporter line); assay: IRF reporter (Lucia luciferase) activity fold change vs agonist alone; higher = enhanced IRF activity
Outline: as §1

[3] = test system: RAW-Dual (murine macrophage reporter line); assay: viability score (confluency relative to resting cells, overnight) (fraction); higher = more viable, active = viable (0.7 or more)
Outline: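 Confluency was the readout: RAW-Dual macrophages were imaged with IncuCyte after an overnight exposure to compound at 10 μM final. IncuCyte software produced two masks over all imaged wells. The viability score expresses confluency against resting cells, and both masks had to exceed 70% of resting cells for a compound to meet the cutoff.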

[4] = agonist: CpG ODN 1826 0.5 ug/mL

SMILES	NF-kB reporter [1, 4]	NF-kB reporter ([1]; agonist: LPS 0.1 ug/mL)	NF-kB reporter ([1]; agonist: MPLA […])	IRF reporter ([2]; agonist: 3'3'-cGAMP 10 ug/mL)	IRF reporter ([2]; agonist: LPS 0.1 ug/mL)	IRF reporter ([2]; agonist: MPLA […])	viability score [3]
O=S(=O)(Nc1ccnc2ccccc12)c1ccccc1	0.928 ± 0.075	0.88 ± 0.066	0.936 ± 0.088	0.858 ± 0.03	1.12 ± 0.11	1.15 ± 0.19	1.03 (active)
N=C(N)Nc1nc(CSCCC(=N)NS(N)(=O)=O)cs1	1.09 ± 0.1	0.992 ± 0.059	1.06 ± 0.039	0.967 ± 0.064	0.898 ± 0.036	1.02 ± 0.088	0.995 (active)
CN1CCN(S(=O)(=O)c2ccc(-c3ccc(S(=O)(=O)N4CCN(C)CC4)cc3)cc2)CC1	0.865 ± 0.048	1.06 ± 0.074	0.955 ± 0.06	1.04 ± 0.043	1.45 ± 0.15	1.1 ± 0.098	0.999 (active)
CCOc1ccc(S(=O)(=O)N2C3CCC2CC(S(=O)(=O)c2ccccc2)C3)cc1 (configuration not stated)	0.976 ± 0.06	1.05 ± 0.098	0.968 ± 0.053	0.977 ± 0.044	1.25 ± 0.2	1.25 ± 0.29	0.978 (active)
Cc1cc(Nc2cc(CN3CCOCC3)c3nc(C)c(Cc4ccc(Cl)cc4F)n3n2)[nH]n1	2.15 ± 0.29	1.46 ± 0.39	1.59 ± 0.13	0.291 ± 0.025	0.884 ± 0.16	2.72 ± 0.31	0.0653 (inactive)
O=C(Nc1nc2ccc(Cl)cc2s1)c1ccc(Br)s1	0.998 ± 0.062	0.927 ± 0.072	0.924 ± 0.025	0.975 ± 0.043	1.06 ± 0.054	1.09 ± 0.11	0.999 (active)
CCC(=O)c1c(O)cc(O)cc1O	1.03 ± 0.083	1.1 ± 0.055	1.04 ± 0.055	0.922 ± 0.056	0.946 ± 0.081	0.84 ± 0.071	0.999 (active)
Cc1ccc(C2C=C(c3ccccc3)Nc3ncnn32)cc1 (configuration not stated)	0.956 ± 0.089	1.07 ± 0.12	0.893 ± 0.064	1.1 ± 0.056	1.13 ± 0.11	1.23 ± 0.35	0.982 (active)
COc1ccc(OC)c(Nc2nc(-c3c(C)nc4ncccn34)cs2)c1	2.14 ± 0.18	1.35 ± 0.12	1.09 ± 0.083	0.3 ± 0.014	0.381 ± 0.035	0.361 ± 0.066	0.907 (active)
N#CC[C@H](C1CCCC1)n1cc(-c2ncnc3[nH]ccc23)cn1	1.4 ± 0.11	0.341 ± 0.017	0.734 ± 0.074	0.269 ± 0.012	0.719 ± 0.063	0.764 ± 0.074	0.979 (active)
CCC(=O)N(CCC(c1ccccc1OC)C1CCOC(C)(C)C1)Cc1ccc(OC)cc1 (configuration not stated)	0.907 ± 0.072	0.986 ± 0.059	0.938 ± 0.056	1.04 ± 0.055	1.23 ± 0.29	1.04 ± 0.088	1.01 (active)
CC1=C(CC(=O)O)c2cc(F)ccc2/C1=C\c1ccc(S(C)=O)cc1 (configuration not stated)	0.984 ± 0.14	0.828 ± 0.061	1.13 ± 0.098	1.09 ± 0.051	1.23 ± 0.073	1.41 ± 0.13	1 (active)
COc1ccc(C(NC(=O)c2ccccc2F)c2ccc(OC)cc2)cc1	1.03 ± 0.17	1.08 ± 0.093	1.01 ± 0.095	1 ± 0.032	1.21 ± 0.27	1.24 ± 0.16	1 (active)
CCN(CC)C(=S)SSC(=S)N(CC)CC	1.2 ± 0.097	0.633 ± 0.041	2.07 ± 0.22	2.71 ± 0.29	0.201 ± 0.025	0.114 ± 0.018	0.461 (inactive)
O=C(CCCN1CCN(c2ccccn2)CC1)c1ccc(F)cc1	0.595 ± 0.084	1.05 ± 0.1	0.952 ± 0.056	0.924 ± 0.12	1.37 ± 0.12	1.15 ± 0.12	0.977 (active)
Clc1ccc(C=NN2CCN(C(c3ccccc3)c3ccccc3)CC2)cc1	1.06 ± 0.087	1.02 ± 0.087	0.928 ± 0.025	1.02 ± 0.051	1.05 ± 0.049	0.962 ± 0.1	0.996 (active)
Cn1cc(-c2cc(CNC(=O)c3cncc(Br)c3)ccn2)cn1	0.92 ± 0.041	1.05 ± 0.1	1.15 ± 0.065	0.872 ± 0.057	1.1 ± 0.17	1.3 ± 0.41	0.943 (active)
Cl.Cl.O=C(O)COCCN1CCN([C@H](c2ccccc2)c2ccc(Cl)cc2)CC1	1.07 ± 0.082	1.06 ± 0.052	1.01 ± 0.047	0.94 ± 0.057	0.905 ± 0.035	0.97 ± 0.13	1 (active)
COc1cccc(S(=O)(=O)NCc2sc(-c3ccccc3)nc2C)c1	1.26 ± 0.12	1.1 ± 0.086	0.901 ± 0.045	0.922 ± 0.059	1.11 ± 0.12	1.16 ± 0.28	0.942 (active)
Ic1ccc(OCCCOc2ncnc3ccccc23)cc1	0.781 ± 0.069	0.931 ± 0.045	1.14 ± 0.12	0.963 ± 0.05	1.39 ± 0.095	1.6 ± 0.2	1.02 (active)
CS(=O)(=O)N1CCN(Cc2cc3nc(-c4cccc5[nH]ncc45)nc(N4CCOCC4)c3s2)CC1	0.179 ± 0.029	2.63 ± 0.34	2.94 ± 0.17	0.151 ± 0.0092	1.4 ± 0.24	1.33 ± 0.17	0.888 (active)
CCCCSc1nnc2c(n1)OC(c1cccc(F)c1)Nc1ccc(Br)cc1-2 (configuration not stated)	1.07 ± 0.18	1.01 ± 0.078	0.951 ± 0.083	0.914 ± 0.036	1.24 ± 0.13	1.13 ± 0.12	1 (active)
COc1c(O)cc(O)cc1O	1.03 ± 0.095	1.08 ± 0.057	1.1 ± 0.047	1.07 ± 0.069	0.985 ± 0.078	1.02 ± 0.17	0.996 (active)
O=C(NCCNC(=O)c1ccccc1Cl)c1ccc(NC(=O)C2CC2)cc1	0.924 ± 0.04	1.01 ± 0.084	1.67 ± 0.56	1.02 ± 0.052	1.36 ± 0.25	1.69 ± 0.5	0.98 (active)
CC(C)N(C(=O)c1ccc(C(=O)NCc2ccc(S(N)(=O)=O)cc2)cc1)C(C)C	0.974 ± 0.057	1.07 ± 0.079	0.909 ± 0.072	0.961 ± 0.033	1.51 ± 0.12	1.21 ± 0.18	1 (active)
c1cc2c3c(cccc3c1)-c1nc3ccccc3nc1-2	0.993 ± 0.17	1.09 ± 0.13	1.02 ± 0.095	0.984 ± 0.026	1.32 ± 0.15	1.59 ± 0.3	1.01 (active)
